According to the supplement of paper PMC11172423:
Values without a mark were called inactive.

test system: Madurella mycetomatis MM55; test: growth relative to untreated control; higher = less inhibition, active = 20 or less; details: 25 µM
Protocol: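 Hyphal fragments of M. mycetomatis MM55 or F. senegalensis CBS197.79 in RPMI 1640/MOPS were exposed to each MMV COVID Box or Global Health Priority Box compound at 100 or 25 µM for 7 days at 37 °C. Viability was read with MTS (490 nm, M. mycetomatis) or resazurin (600 nm, F. senegalensis), background-corrected with a medium-only control and expressed as % growth relative to the untreated growth control. Inhibition of more than 80% was taken as growth inhibition.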

SMILES	growth
CC(C)=CC1C(C(=O)OCN2C(=O)C3=C(CCCC3)C2=O)C1(C)C (stereo not given)	85.9%
Cc1c(COC(=O)[C@@H]2[C@H](C=C(Cl)C(F)(F)F)C2(C)C)cccc1-c1ccccc1	123%
CC[C@H](C)[C@H]1O[C@]2(C=C[C@@H]1C)C[C@@H]1C[C@@H](C/C=C(\C)[C@@H](O[C@H]3C[C@H](OC)[C@@H](O[C@H]4C[C@H](OC)[C@@H](O)[C@H](C)O4)[C@H](C)O3)[C@@H](C)/C=C/C=C3\CO[C@@H]4[C@H](O)C(C)=C[C@@H](C(=O)O1)[C@]34O)O2.CO[C@H]1C[C@H](O[C@H]2[C@H](C)O[C@@H](O[C@@H]3/C(C)=C/C[C@@H]4C[C@@H](C[C@]5(C=C[C@H](C)[C@@H](C(C)C)O5)O4)OC(=O)[C@@H]4C=C(C)[C@@H](O)[C@H]5OC/C(=C\C=C\[C@@H]3C)[C@]54O)C[C@@H]2OC)O[C@@H](C)[C@@H]1O	75.2%
CC(C)(C)Nc1cc2c(cn1)nc(Nc1cc(Cl)cc(C(F)(F)F)c1)n2C1CCNC1 (stereo not given)	8.45% (active)
Clc1cc(Cl)cc(Nc2nc3cnc(NC4CCCC4)cc3n2C2CCNC2)c1 (stereo not given)	7.86% (active)
CN1COCN(Cc2cnc(Cl)s2)/C1=N/[N+](=O)[O-]	87.9%
Cc1sc2c(c1C)C(c1ccc(Cl)cc1)=N[C@@H](CC(=O)OC(C)(C)C)c1nnc(C)n1-2	97.1%
O=C(NC(=O)c1ccccc1Cl)Nc1ccc(OC(F)(F)F)cc1	106%
C/C=C(\C)C(=O)O[C@H]1C[C@@H](OC(C)=O)[C@@]2(C(=O)OC)CO[C@H]3[C@@H](O)[C@@](C)([C@]45O[C@@]4(C)[C@H]4C[C@@H]5O[C@@H]5OC=C[C@@]54O)[C@H]4[C@]1(CO[C@]4(O)C(=O)OC)[C@@H]32	130%
O=C1C=C(N(Cc2ccc(Cl)nc2)CC(F)F)CO1	92.5%
O=[N+]([O-])/N=C1\NCCN1Cc1ccc(Cl)nc1	92.8%
COP(=S)(OC)Oc1ccc(Sc2ccc(OP(=S)(OC)OC)cc2)cc1	118%
COc1ccc(C[C@H]2NC[C@H](O)[C@H]2OC(C)=O)cc1	111%
CC(COc1ccc(Oc2ccccc2)cc1)Oc1ccccn1 (stereo not given)	50.7%
C=C(C)[C@H]1Cc2c(ccc3c2O[C@@H]2COc4cc(OC)c(OC)cc4[C@@H]2C3=O)O1	7.57% (active)
CC[C@@H](C(=O)[C@@H](C)[C@@H](O)[C@H](C)[C@@H]1O[C@@H]([C@@H](CC)C(=O)O)CC[C@@H]1C)[C@H]1O[C@]2(C=C[C@@H](O)[C@]3(CC[C@@](C)([C@H]4CC[C@](O)(CC)[C@H](C)O4)O3)O2)[C@H](C)C[C@@H]1C	124%
CNC(=O)Oc1cccc2c1OC(C)(C)O2	95.6%
CCOP(=S)(OCC)Oc1nc(Cl)c(Cl)cc1Cl	142%
CCN(CC)c1nc(C)cc(OP(=S)(OC)OC)n1	110%
CCOCn1c(-c2ccc(Cl)cc2)c(C#N)c(Br)c1C(F)(F)F	30.1%

same assay, conditions: 100 µM

SMILES	growth
CC(C)=CC1C(C(=O)OCN2C(=O)C3=C(CCCC3)C2=O)C1(C)C (stereo not given)	127%
Cc1c(COC(=O)[C@@H]2[C@H](C=C(Cl)C(F)(F)F)C2(C)C)cccc1-c1ccccc1	156%
CC[C@H](C)[C@H]1O[C@]2(C=C[C@@H]1C)C[C@@H]1C[C@@H](C/C=C(\C)[C@@H](O[C@H]3C[C@H](OC)[C@@H](O[C@H]4C[C@H](OC)[C@@H](O)[C@H](C)O4)[C@H](C)O3)[C@@H](C)/C=C/C=C3\CO[C@@H]4[C@H](O)C(C)=C[C@@H](C(=O)O1)[C@]34O)O2.CO[C@H]1C[C@H](O[C@H]2[C@H](C)O[C@@H](O[C@@H]3/C(C)=C/C[C@@H]4C[C@@H](C[C@]5(C=C[C@H](C)[C@@H](C(C)C)O5)O4)OC(=O)[C@@H]4C=C(C)[C@@H](O)[C@H]5OC/C(=C\C=C\[C@@H]3C)[C@]54O)C[C@@H]2OC)O[C@@H](C)[C@@H]1O	55.6%
CC(C)(C)Nc1cc2c(cn1)nc(Nc1cc(Cl)cc(C(F)(F)F)c1)n2C1CCNC1 (stereo not given)	7.09% (active)
Clc1cc(Cl)cc(Nc2nc3cnc(NC4CCCC4)cc3n2C2CCNC2)c1 (stereo not given)	6.79% (active)
CN1COCN(Cc2cnc(Cl)s2)/C1=N/[N+](=O)[O-]	126%
Cc1sc2c(c1C)C(c1ccc(Cl)cc1)=N[C@@H](CC(=O)OC(C)(C)C)c1nnc(C)n1-2	4.14% (active)
O=C(NC(=O)c1ccccc1Cl)Nc1ccc(OC(F)(F)F)cc1	112%
C/C=C(\C)C(=O)O[C@H]1C[C@@H](OC(C)=O)[C@@]2(C(=O)OC)CO[C@H]3[C@@H](O)[C@@](C)([C@]45O[C@@]4(C)[C@H]4C[C@@H]5O[C@@H]5OC=C[C@@]54O)[C@H]4[C@]1(CO[C@]4(O)C(=O)OC)[C@@H]32	106%
O=C1C=C(N(Cc2ccc(Cl)nc2)CC(F)F)CO1	114%
O=[N+]([O-])/N=C1\NCCN1Cc1ccc(Cl)nc1	98.3%
COP(=S)(OC)Oc1ccc(Sc2ccc(OP(=S)(OC)OC)cc2)cc1	118%
COc1ccc(C[C@H]2NC[C@H](O)[C@H]2OC(C)=O)cc1	3.35% (active)
CC(COc1ccc(Oc2ccccc2)cc1)Oc1ccccn1 (stereo not given)	46.3%
C=C(C)[C@H]1Cc2c(ccc3c2O[C@@H]2COc4cc(OC)c(OC)cc4[C@@H]2C3=O)O1	9.11% (active)
CC[C@@H](C(=O)[C@@H](C)[C@@H](O)[C@H](C)[C@@H]1O[C@@H]([C@@H](CC)C(=O)O)CC[C@@H]1C)[C@H]1O[C@]2(C=C[C@@H](O)[C@]3(CC[C@@](C)([C@H]4CC[C@](O)(CC)[C@H](C)O4)O3)O2)[C@H](C)C[C@@H]1C	70.3%
CNC(=O)Oc1cccc2c1OC(C)(C)O2	129%
CCOP(=S)(OCC)Oc1nc(Cl)c(Cl)cc1Cl	111%
CCN(CC)c1nc(C)cc(OP(=S)(OC)OC)n1	99.4%
CCOCn1c(-c2ccc(Cl)cc2)c(C#N)c(Br)c1C(F)(F)F	6.93% (active)
